Data published in PubChem BioAssay (Tox21).
Several values for one entry are separate records, joined by “and”; a condition that tells them apart may be missing. Equal entries are not always repeated. Records with an inconclusive call do not appear. Activity calls are given as the source filed them. Calls come from the whole dose curve; as a rule, active = well fitted curve in the direction sought with a large enough effect in the repeat runs; inconclusive = weak or mixed curves; inactive = no such curve, though single readings can be large; an effect the other way counts as inactive or inconclusive.

Assays:
[1] = Human pregnane X receptor (PXR) small molecule agonists, qHTS cell viability counter screen (AID 1346977); note: nearly all actives have a fitted effect of over 50% in size
Summary of the method: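 Tox21 qHTS format; PXR-Luc HepG2, 2,000/well, charcoal-stripped FBS 5%. Cpd exposure 24hr. Read: CellTiter-Fluor fluorescence, multiplexed with luciferase.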

[2] = Caspase-3/7 induction in HepG2 cells by small molecules, qHTS assay (AID 1346978); note: nearly all actives have a fitted effect of over 15% in size
Summary of the method: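 Wild-type HepG2 cells, 2,000/well, settled 5 hr at 37 C and 5% CO2, then compound-treated for 17 hr; caspase-3/7 activity read by luminescent Caspase-Glo 3/7 after 30 min at room temperature.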

[3] = Caspase-3/7 induction in CHO-K1 cells by small molecules, qHTS cell viability counter screen (AID 1346979); note: nearly all actives have a fitted effect of over 35% in size
Summary of the method: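 CellTiter-Fluor viability check, qHTS format: wild-type CHO-K1, 16hr compound treatment, 1hr reagent incubation, fluorescence read.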

[4] = Caspase-3/7 induction in CHO-K1 cells by small molecules, qHTS assay (AID 1346980); note: nearly all actives have a fitted effect of over 15% in size
Summary of the method: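 Wild-type CHO-K1 cells exposed to compounds for 17hr at 37 C, 5% CO2. Caspase-3/7 activity then measured by Caspase-Glo 3/7 luminescence after 30min at room temperature.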

[5] = Caspase-3/7 induction in HepG2 cells by small molecules, qHTS cell viability counter screen (AID 1346981); note: nearly all actives have a fitted effect of over 30% in size
Summary of the method: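 Cell viability is measured as a cytotoxicity counter screen alongside the Caspase-Glo 3/7 readout in identical wells. Wild-type HepG2 cells are treated with test compounds for 16 hr at 37 C before CellTiter-Fluor addition and a 1-hr incubation.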

[6] = target: Nuclear receptor subfamily 1 group I member 2 (Homo sapiens) (UniProt O75469); assay: Human pregnane X receptor (PXR) small molecule agonists, qHTS assay (AID 1346982); note: nearly all actives have a fitted effect of over 35% in size
Nuclear receptor subfamily 1 group I member 2 (Homo sapiens), sequence (O75469 whole entry, looked up): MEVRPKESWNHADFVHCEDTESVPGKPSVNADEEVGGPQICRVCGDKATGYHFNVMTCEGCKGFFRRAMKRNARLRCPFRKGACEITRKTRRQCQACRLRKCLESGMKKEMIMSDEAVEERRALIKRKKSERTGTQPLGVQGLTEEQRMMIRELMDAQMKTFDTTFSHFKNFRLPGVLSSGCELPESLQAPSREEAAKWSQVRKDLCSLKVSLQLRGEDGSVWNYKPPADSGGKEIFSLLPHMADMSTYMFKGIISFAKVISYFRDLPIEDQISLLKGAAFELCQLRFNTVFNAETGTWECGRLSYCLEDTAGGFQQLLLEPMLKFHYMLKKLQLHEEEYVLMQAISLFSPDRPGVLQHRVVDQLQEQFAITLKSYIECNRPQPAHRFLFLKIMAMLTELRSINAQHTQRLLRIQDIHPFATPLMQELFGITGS
Summary of the method: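 Cells: HepG2 stably carrying PXR-Luc. Medium held 5% charcoal-stripped FBS. Compounds in DMSO added after 5 hr plating, incubated 24 hr, then luminescence quantified with ONE-Glo.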

[7] = target: Cytochrome P450 2D6 (Homo sapiens) (UniProt P10635); assay: Cytochrome P450 Family 2 Subfamily D Member 6 (CYP2D6) small molecule antagonists: luciferase reporter qHTS assay (AID 1671196); note: nearly all actives have a fitted effect of over 50% in size; for activity change, negative = inhibition: series mostly up to about 120 µM
Cytochrome P450 2D6 (Homo sapiens), sequence (P10635 whole entry, looked up): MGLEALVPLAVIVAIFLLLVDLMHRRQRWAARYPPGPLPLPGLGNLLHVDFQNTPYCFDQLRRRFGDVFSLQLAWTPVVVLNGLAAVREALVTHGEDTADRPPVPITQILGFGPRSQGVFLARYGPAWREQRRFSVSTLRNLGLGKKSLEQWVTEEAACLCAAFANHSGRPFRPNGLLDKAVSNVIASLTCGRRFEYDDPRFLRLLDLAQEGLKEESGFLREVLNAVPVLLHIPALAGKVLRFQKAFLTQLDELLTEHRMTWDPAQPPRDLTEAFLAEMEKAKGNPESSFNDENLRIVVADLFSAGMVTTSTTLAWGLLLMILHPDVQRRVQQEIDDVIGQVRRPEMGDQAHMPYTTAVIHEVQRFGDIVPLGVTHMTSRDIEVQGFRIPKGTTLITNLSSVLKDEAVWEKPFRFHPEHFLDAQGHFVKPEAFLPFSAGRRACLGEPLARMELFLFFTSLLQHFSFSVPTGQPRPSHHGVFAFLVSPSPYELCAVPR
Summary of the method: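 Enzyme and proluciferin substrate were first combined with test chemical for 10 min at room temperature. Adding NADPH regeneration solution started a 1 h reaction, stopped with luciferin detection reagent and read by luminescence 20 min later.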

[8] = target: Cytochrome P450 2C19 (Homo sapiens) (UniProt P33261); assay: Cytochrome P450 Family 2 Subfamily C Member 19 (CYP2C19) small molecule antagonists: luciferase reporter qHTS assay (AID 1671197); note: nearly all actives have a fitted effect of over 65% in size; for activity change, negative = inhibition: series mostly up to about 120 µM
Cytochrome P450 2C19 (Homo sapiens), sequence (P33261 whole entry, looked up): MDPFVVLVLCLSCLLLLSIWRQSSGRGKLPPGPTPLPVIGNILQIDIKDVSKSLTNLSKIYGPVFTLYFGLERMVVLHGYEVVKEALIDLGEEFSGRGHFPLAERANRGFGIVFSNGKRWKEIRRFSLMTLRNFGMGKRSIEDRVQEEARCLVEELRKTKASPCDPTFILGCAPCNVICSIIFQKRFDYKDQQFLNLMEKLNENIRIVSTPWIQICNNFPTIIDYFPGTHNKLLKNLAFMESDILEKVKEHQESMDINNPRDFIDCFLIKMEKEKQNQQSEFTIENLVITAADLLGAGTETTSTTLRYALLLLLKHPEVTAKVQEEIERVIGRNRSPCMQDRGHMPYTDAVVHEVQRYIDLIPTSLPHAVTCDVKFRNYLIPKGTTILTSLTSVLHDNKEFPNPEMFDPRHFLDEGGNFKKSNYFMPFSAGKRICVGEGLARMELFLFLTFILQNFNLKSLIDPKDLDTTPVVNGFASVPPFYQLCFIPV
Summary of the method: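 CYP2C19 P450-Glo, 1536-well qHTS. Cpd + enzyme/proluciferin substrate 10 min RT; + NADPH regen, 37C 1 h; stop with luciferin detection reagent, 20 min RT, luminescence (RLU). Pos ctrl ketoconazole.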

[9] = target: Cytochrome P450 2C9 (Homo sapiens) (UniProt P11712); assay: Cytochrome P450 Family 2 Subfamily C Member 9 (CYP2C9) small molecule antagonists: luciferase reporter qHTS assay (AID 1671198); note: nearly all actives have a fitted effect of over 50% in size; for activity change, negative = inhibition: series mostly up to about 120 µM
Cytochrome P450 2C9 (Homo sapiens), sequence (P11712 whole entry, looked up): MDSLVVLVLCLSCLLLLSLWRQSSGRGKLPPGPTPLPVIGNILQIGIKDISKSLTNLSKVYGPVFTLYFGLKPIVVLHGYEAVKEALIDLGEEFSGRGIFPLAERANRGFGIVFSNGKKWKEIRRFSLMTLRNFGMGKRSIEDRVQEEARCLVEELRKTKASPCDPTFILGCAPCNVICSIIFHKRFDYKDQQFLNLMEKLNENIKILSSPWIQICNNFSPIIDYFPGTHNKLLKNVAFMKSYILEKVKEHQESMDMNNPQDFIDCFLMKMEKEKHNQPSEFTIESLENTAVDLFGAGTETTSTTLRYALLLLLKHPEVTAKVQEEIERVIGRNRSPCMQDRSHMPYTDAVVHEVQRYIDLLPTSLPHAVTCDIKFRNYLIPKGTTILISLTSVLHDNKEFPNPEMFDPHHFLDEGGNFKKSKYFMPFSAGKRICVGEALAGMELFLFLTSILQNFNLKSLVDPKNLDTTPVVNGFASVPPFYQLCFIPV
Summary of the method: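 P450-Glo proluciferin substrate with CYP2C9 enzyme; 10 min RT preincubation, then NADPH regeneration 1 h at 37C; luciferin detection reagent 20 min RT, luminescence in relative luminescence units.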

[10] = target: Cytochrome P450 1A2 (Homo sapiens) (UniProt P05177); assay: Cytochrome P450 Family 1 Subfamily A Member 2 (CYP1A2) small molecule antagonists: luciferase reporter qHTS assay (AID 1671199); note: nearly all actives have a fitted effect of over 50% in size; for activity change, negative = inhibition: series mostly up to about 120 µM
Cytochrome P450 1A2 (Homo sapiens), sequence (P05177 whole entry, looked up): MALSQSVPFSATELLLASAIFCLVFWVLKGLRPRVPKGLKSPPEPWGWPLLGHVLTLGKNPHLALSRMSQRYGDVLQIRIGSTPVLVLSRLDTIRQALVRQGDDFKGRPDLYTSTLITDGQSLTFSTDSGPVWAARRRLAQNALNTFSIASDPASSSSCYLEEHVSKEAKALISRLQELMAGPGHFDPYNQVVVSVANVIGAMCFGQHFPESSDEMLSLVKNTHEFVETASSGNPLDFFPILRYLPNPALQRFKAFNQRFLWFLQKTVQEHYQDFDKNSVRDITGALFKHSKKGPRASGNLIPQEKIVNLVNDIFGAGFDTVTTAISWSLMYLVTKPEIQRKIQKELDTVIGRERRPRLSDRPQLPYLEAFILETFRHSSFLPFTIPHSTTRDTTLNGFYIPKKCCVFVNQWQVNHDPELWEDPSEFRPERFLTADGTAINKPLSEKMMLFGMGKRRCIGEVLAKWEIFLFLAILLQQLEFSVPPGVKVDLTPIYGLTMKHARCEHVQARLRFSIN
Summary of the method: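 Compounds were incubated with CYP1A2 and a luminogenic proluciferin substrate for 10 min at room temperature before the reaction was started with NADPH regeneration solution. After 1 h, detection reagent was added and light output, proportional to CYP activity, was recorded.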

[11] = target: Voltage-gated inwardly rectifying potassium channel KCNH2 (Homo sapiens) (UniProt Q12809); assay: Human Ether-a-go-go-Related Gene (hERG) channel small molecule antagonists: fluorescence cell-based qHTS assay (AID 1671200); note: nearly all actives have a fitted effect of over 50% in size;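 for activity change, negative = inhibition: hERG-expressing U2OS cells given a thallium stimulus after FluxOR II dye loading; series mostly up to about 77 µM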
Voltage-gated inwardly rectifying potassium channel KCNH2 (Homo sapiens), sequence (Q12809 whole entry, looked up): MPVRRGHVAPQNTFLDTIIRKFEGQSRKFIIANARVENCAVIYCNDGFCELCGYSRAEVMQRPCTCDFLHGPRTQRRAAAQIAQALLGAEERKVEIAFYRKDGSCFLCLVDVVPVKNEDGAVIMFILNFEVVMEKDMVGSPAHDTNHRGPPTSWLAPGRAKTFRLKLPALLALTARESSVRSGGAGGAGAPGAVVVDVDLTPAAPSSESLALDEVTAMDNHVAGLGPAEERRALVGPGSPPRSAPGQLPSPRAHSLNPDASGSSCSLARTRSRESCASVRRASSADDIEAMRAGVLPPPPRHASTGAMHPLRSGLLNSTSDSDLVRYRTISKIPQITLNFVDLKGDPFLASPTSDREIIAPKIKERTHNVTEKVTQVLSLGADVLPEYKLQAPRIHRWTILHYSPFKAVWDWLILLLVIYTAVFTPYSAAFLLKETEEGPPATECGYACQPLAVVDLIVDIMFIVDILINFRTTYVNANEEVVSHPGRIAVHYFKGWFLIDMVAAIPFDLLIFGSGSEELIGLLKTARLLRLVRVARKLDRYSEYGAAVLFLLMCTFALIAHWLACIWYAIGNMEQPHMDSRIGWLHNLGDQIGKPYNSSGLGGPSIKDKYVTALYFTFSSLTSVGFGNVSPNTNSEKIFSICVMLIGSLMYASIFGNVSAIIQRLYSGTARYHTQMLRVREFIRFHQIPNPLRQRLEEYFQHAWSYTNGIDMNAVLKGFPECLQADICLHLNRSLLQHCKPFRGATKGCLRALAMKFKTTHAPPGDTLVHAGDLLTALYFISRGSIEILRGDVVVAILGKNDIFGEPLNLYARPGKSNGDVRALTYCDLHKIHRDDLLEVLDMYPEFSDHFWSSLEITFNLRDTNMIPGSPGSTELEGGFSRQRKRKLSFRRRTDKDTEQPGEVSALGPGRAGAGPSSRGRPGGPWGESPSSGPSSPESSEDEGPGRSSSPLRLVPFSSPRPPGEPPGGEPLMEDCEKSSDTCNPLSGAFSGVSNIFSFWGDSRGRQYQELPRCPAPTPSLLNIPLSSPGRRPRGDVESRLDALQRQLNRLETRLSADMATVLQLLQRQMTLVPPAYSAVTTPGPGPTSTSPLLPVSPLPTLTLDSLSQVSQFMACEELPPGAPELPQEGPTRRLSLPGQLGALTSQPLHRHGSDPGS
Summary of the method: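 Kinetic two-minute fluorescence traces, sampled at 1 s, were collected following thallium stimulus of U2OS cells (1000 per well) that had been cultured overnight at 37 C and loaded with FluxOR II.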

[12] = target: Cytochrome P450 3A4 (Homo sapiens) (UniProt P08684); assay: Cytochrome P450 Family 3 Subfamily A Member 4 (CYP3A4) small molecule antagonists: luciferase reporter qHTS assay (AID 1671201); note: nearly all actives have a fitted effect of over 50% in size; for activity change, negative = inhibition: series mostly up to about 120 µM
Cytochrome P450 3A4 (Homo sapiens), sequence (P08684 whole entry, looked up): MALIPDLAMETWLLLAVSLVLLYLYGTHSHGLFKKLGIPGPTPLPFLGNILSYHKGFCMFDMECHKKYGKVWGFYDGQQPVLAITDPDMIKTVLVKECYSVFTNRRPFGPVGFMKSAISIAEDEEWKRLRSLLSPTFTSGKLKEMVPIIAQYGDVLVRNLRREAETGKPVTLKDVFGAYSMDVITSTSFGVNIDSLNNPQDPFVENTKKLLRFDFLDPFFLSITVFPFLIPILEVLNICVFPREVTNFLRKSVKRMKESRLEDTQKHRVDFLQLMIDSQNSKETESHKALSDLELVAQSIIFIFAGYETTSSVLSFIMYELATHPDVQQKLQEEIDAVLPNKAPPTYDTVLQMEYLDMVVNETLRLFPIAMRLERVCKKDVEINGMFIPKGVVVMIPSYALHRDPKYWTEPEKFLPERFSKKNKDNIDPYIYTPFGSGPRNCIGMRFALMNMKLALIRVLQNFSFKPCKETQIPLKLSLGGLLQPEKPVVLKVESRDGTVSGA
Summary of the method: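 Proluciferin-to-luciferin conversion by CYP3A4, NADPH-regenerated, 1 h RT; luminescence read as RLU. Ketoconazole as control.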

[13] = target: Nuclear receptor subfamily 1 group I member 2 (Homo sapiens) (UniProt O75469); assay: CYP3A4 induction through human pregnane X receptor (PXR) by small molecules, qHTS assay (AID 1346984); note: nearly all actives have a fitted effect of over 40% in size
Summary of the method: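 Quantitative HTS in DPX-2 cells, i.e. HepG2 transfected with PXR response element and CYP3A4-promoter luciferase. Compounds in DMSO incubated 24hr at 37C; then P450-Glo CYP3A4 substrate, 3uM final, 3hr; One-Glo luminescence.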

[14] = target: Nuclear receptor subfamily 1 group I member 2 (Homo sapiens) (UniProt O75469); assay: Human pregnane X receptor (PXR) activation by small molecules, qHTS assay (AID 1346985); note: nearly all actives have a fitted effect of over 40% in size
Summary of the method: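 DPX-2 cells (HepG2 co-transfected with a PXR response element and a CYP3A4-promoter luciferase construct) were seeded at 2,000 per well, rested 5 hr at 37C, then exposed to DMSO-dissolved compounds for 24 hr. Activation was read as luciferase luminescence.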
% is set by controls: 0 for no effect and ±100 for the full control effect; potency is the fitted concentration of half-maximal effect.

Oc1ccc(Cl)cc1Sc1cc(Cl)ccc1O
inactive: Potency [2] | Potency [4] | Potency [7] | Potency [11]
active: Potency [1] 15.3 µM | Potency [3] 30.6 µM | Potency [5] 38.5 µM | Potency [6] 27.3 µM | Potency [8] 1.26 µM and 1.55 µM | Potency [9] 10 µM and 7.76 µM | Potency [10] 35.5 µM and 27.5 µM

Nc1c(Cl)cc(Cl)cc1Cl
inactive: Potency [1] | Potency [2] | Potency [3] | Potency [4] | Potency [5] | Potency [6] | Potency [7] | Potency [8] | Potency [9] | Potency [11]
active: Potency [10] 15.7 µM

CSc1ccc(/C=C2/C(C)=C(CC(=O)O)c3cc(F)ccc32)cc1
inactive: Potency [1] | Potency [2] | Potency [3] | Potency [4] | Potency [5] | Potency [6] | Potency [7] | Potency [11] | Potency [12]
active: Potency [8] 17.4 µM

[O-][n+]1ccccc1SSc1cccc[n+]1[O-]
inactive: caspase-3/7 activation [4] -5.93% [at 19 µM] | activation [6] -49.4% [at 19 µM] | Potency [13] | activity change, negative = inhibition [11] 14% [at 15.8 µM] | activity change, negative = inhibition [12] 7.02% [at 23.6 µM]
active: Potency [1] 0.184 µM | Potency [2] 0.291 µM | Potency [3] 0.073 µM | Potency [5] 4.11 µM | Potency [14] 11.2 µM | Potency [7] 2.13 µM | Potency [8] 0.536 µM | Potency [9] 1.51 µM | Potency [10] 2.81 µM

CC(=O)N1CCN(c2ccc(OC[C@H]3CO[C@](Cn4ccnc4)(c4ccc(Cl)cc4Cl)O3)cc2)CC1
active: Potency [1] 27.3 µM | Potency [2] 68.6 µM | Potency [3] 27.3 µM | Potency [5] 61.1 µM
inactive: Potency [4] | Potency [6] | Potency [13] | Potency [14]

C/C=C(\C)C(=O)OCc1ccccc1
active: Potency [10] 35.6 µM
inactive: Potency [1] | Potency [2] | Potency [3] | Potency [4] | Potency [6] | Potency [7] | Potency [8] | Potency [11] | Potency [12]

Cc1cc(O)c2ccccc2c1O
active: Potency [1] 16.8 µM | Potency [3] 10.6 µM | Potency [13] 1.58 µM | Potency [7] 17.4 µM | Potency [8] 11 µM | Potency [9] 12.3 µM | Potency [10] 1.23 µM | Potency [11] 3.38 µM
inactive: Potency [2] | Potency [4] | Potency [6] | Potency [14]

CNc1ccc(O)cc1
inactive: Potency [2] | Potency [4] | Potency [11]
active: Potency [1] 61 µM | Potency [3] 13.7 µM | Potency [5] 54.4 µM | Potency [7] 12.6 µM | Potency [8] 15.9 µM | Potency [9] 22.4 µM | Potency [10] 63.2 µM | Potency [12] 25.1 µM

CCCCCCCCCCCCCCCCCC[N+](C)(C)C
inactive: Potency [2] | Potency [4] | Potency [6]
active: Potency [1] 54.6 µM | Potency [3] 27.4 µM | Potency [7] 0.635 µM | Potency [8] 89.6 µM | Potency [9] 63.5 µM | Potency [12] 71.2 µM

O=C(NOCC1CC1)c1ccc(F)c(F)c1Nc1ccc(I)cc1Cl
inactive: Potency [2] | Potency [4] | Potency [6] | Potency [7]
active: Potency [1] 18.8 µM | Potency [3] 18.8 µM | Potency [8] 0.246 µM | Potency [9] 0.55 µM | Potency [10] 15.5 µM

NNC(=O)c1cccc(C(=O)NN)c1
inactive: Potency [1] | Potency [2] | Potency [3] | Potency [4] | Potency [5] | Potency [6] | Potency [8] | Potency [11]
active: Potency [12] 3.99 µM

CS(=O)(=O)CCNCc1ccc(-c2ccc3ncnc(Nc4ccc(OCc5cccc(F)c5)c(Cl)c4)c3c2)o1
active: Potency [1] 26.6 µM | Potency [2] 33.5 µM | Potency [3] 23.7 µM | Potency [5] 29.8 µM | Potency [8] 8.71 µM
inactive: Potency [4] | Potency [10]

O=c1cc(-c2ccc(O)cc2)oc2cc(O)cc(O)c12
inactive: Potency [2] | Potency [4]
active: Potency [1] 39.8 µM and 27.3 µM | Potency [3] 55.2 µM and 43.3 µM | Potency [6] 24.7 µM and 24.3 µM | Potency [7] 64.1 µM | Potency [8] 32.1 µM and 39.9 µM | Potency [9] 36.1 µM and 39.9 µM

CC[C@H]1O[C@]2(CC[C@@H]1C)C[C@@H]1C[C@@H](C/C=C(\C)C[C@@H](C)/C=C/C=C3\CO[C@@H]4[C@H](O)C(C)=C[C@@H](C(=O)O1)[C@]34O)O2
inactive: Potency [10]
active: Potency [1] 27.1 µM | Potency [2] 30.4 µM | Potency [3] 17.1 µM | Potency [4] 13.6 µM | Potency [5] 42.9 µM | Potency [6] 6.06 µM | Potency [8] 19.8 µM | Potency [9] 12.5 µM | Potency [12] 5.59 µM

CC[C@@]1(O)C(=O)OCc2c1cc1n(c2=O)Cc2c-1nc1ccccc1c2/C=N/OC(C)(C)C
active: Potency [1] 0.237 µM | Potency [2] 0.335 µM | Potency [3] 0.75 µM | Potency [4] 11.9 µM
inactive: Potency [6] | Potency [7] | Potency [8] | Potency [10]

O=c1cccccc1O
active: Potency [3] 7.84 µM | Potency [6] 69.9 µM
inactive: Potency [1] | Potency [2] | Potency [4] | Potency [7] | Potency [8] | Potency [9] | Potency [12]
